This is a sample that favours compounds with a hit; in the whole collection about 2.4% have one here.
D2 antag: D2 dopamine receptor (human) antagonism. HEK293 TREx D2 cells, calcium flux, dopamine EC80. hit rate 2% among 340,000. AID 485344. P14416. inhibition, % at 10 µM; in the data active means inhibition above about 30%; inactive means below that, where a call was filed
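Calcium mobilization kinetics were recorded at 1 s intervals in tetracycline-induced HEK293 T-REx D2 cells, first for 180 s after compound addition and then 180 s after EC80 dopamine.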
D2 PAM-1: human D2 receptor positive allosteric modulation; potentiation, % (concentration not given with the values); hit rate 0.23% among 360,000; P14416; DiscoveRx D2 beta-arrestin cells, luminescence, 90 min; 100% = 57 uM dopamine signal; in the data active means potentiation above about 50%; inconclusive means mostly about 30% to 49%
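PathHunter D2 cells, attached overnight at 37 deg C, received compound in DMSO plus dopamine at EC20 (50 nM final) for 90 min at 37 deg C. Beta-arrestin recruitment was read as luminescence after 1 h with detection reagent at ambient temperature.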
D2 ag-1: activates the human D2 dopamine receptor. HEK293 T-REx D2 cells, calcium flux agonist mode. AID 485358. activation, % at 2 µM. hit rate 0.53% among 340,000;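 active means activation over 3 SD above normal in the single-dose calcium agonist read, cut at about 30% in these data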
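Tetracycline-induced HEK293 T-REx cells with force-coupled D2 receptor, plated overnight at 30 C, loaded with no-wash calcium dye. After a 10 s baseline, compound was pin-added and calcium flux read kinetically for 180 s; calcium rises flagged agonists.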
D2 PAM-2: positively modulates the human D2 dopamine receptor allosterically | AID 485347 | P14416 | potentiation, % at 10 µM | HEK293 T-REx D2, calcium flux, EC20 dopamine potentiation | hit rate 0.34% among 340,000;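 active means potentiation over 3 SD above the plate norm, cut at about 30% in these data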
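Using a no-wash calcium dye in inducible, force-coupled HEK293 Trex cells expressing D2, we tracked fluorescence each second for 180 s after compound, then for 180 s after EC20 dopamine to detect augmented signalling.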
D2 ag-2: agonists of human D2 dopamine receptor (beta-arrestin); P14416; DiscoveRx PathHunter D2 beta-arrestin, luminescence, 90 min; 100% = 57 uM dopamine signal; activation, % (no concentration beside the values); hit rate 0.084% among 360,000; AID 624465; in the data active means activation above about 40%; inconclusive means between about 15% and that limit
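DiscoveRx PathHunter D2 beta-arrestin cells (2,100/well) attached overnight, then compound-stimulated 90 min at 37 C in HBSS/10 mM HEPES/0.1% Tween-20 buffer; beta-galactosidase complementation read by luminescence after 1 h at ambient temperature. Dopamine 57 uM final (EC100) as control.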
D3 arrestin ag: D3 receptor agonism confirmed, beta-arrestin readout; shares compounds with D2 ag-1; DiscoveRx D3 beta-arrestin cells, luminescence, 90 min; Potency, µM (titrated, usually from 76.9 µM), actives largely listed as activators; hit rate 4% among 2,300; AID 720506; further: nearly all actives have a fitted effect of over 70% in size
Target sequence (P35462 whole entry, looked up): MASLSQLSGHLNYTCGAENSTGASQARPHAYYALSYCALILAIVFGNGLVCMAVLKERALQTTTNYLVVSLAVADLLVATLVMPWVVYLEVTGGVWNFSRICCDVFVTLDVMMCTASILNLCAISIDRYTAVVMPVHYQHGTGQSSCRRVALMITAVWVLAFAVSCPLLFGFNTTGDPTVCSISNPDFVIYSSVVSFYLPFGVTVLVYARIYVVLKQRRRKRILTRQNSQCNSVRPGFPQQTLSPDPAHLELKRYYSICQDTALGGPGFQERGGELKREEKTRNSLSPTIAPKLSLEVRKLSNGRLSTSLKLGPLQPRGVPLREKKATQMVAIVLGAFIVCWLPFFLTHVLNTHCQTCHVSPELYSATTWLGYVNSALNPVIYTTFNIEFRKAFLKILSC
D2 ag-3: D2 receptor agonism, beta-arrestin counterscreen | DiscoveRx PathHunter D2 beta-arrestin, luminescence, 90 min; response scale: percent relative to full dopamine signal | Potency, µM (doses to about 76.9 µM), hits mostly activators | hit rate 5.9% among 2,300 | shares compounds with D2 ag-1 | AID 720507; further: nearly all actives have a fitted effect of over 70% in size
A number is an active result; . = inactive; ? = inconclusive; / = no result shown. Unless noted, the call rests on the fitted dose curve; in most records, active means well fitted activation curve with a large enough effect; inconclusive means small, poorly fitted or top-dose-only effect; inactive means flat fitted curve, though single readings scatter.

SMILES	D2 antag	D2 PAM-1	D2 ag-1	D2 PAM-2	D2 ag-2	D3 arrestin ag	D2 ag-3
Cc1cc(C)c(NC(=O)Cn2cnc3c(oc4ccccc43)c2=O)c(C)c1	.	.	.	.	.	.	.
O=C(NCCC1=CCCCC1)c1ccc2c(c1)N(Cc1cccc(Cl)c1)C(=O)c1ccccc1S2=O (stereo not drawn)	/	/	.	/	/	/	/
Cc1cc(-c2ccccc2)nc2cc(C(=O)Nc3ccc(Cl)c(Cl)c3)nn12	/	/	.	/	/	/	/
COC(=O)[C@@]1(Cc2ccc(OC)cc2)[C@@H]2[C@@H](CC(=O)[C@H]2CC(=O)C(=O)N(C)C)CN1C(=O)c1ccccc1	.	.	.	.	.	/	/
CCc1cccc(C)c1NC(=O)CCCN1C(=O)CN(C)C1=O	.	.	.	.	.	/	/
COc1ccc(Nc2sc(C(=O)c3ccc(Cl)cc3)c(N)c2C(=O)Nc2ccccc2OC)cc1	.	.	.	.	.	.	.
Cc1ccc(-c2nc3cc(NC(=O)C(C)C)ccc3o2)cc1	.	.	.	.	.	/	/
COc1ccc(/C=C/c2nnc(NC(C)=O)s2)cc1	.	.	.	.	.	/	/
COCCCNCCCOc1ccc(Cl)cc1Br	.	.	.	.	.	/	/
COC(=O)c1[nH]c2ccccc2c1NC(=O)C(C)N1CCN(C(=O)c2ccco2)CC1 (stereo not drawn)	.	.	47.0	.	?	?	.
COc1cccc(N2CN(CCc3ccccc3)CNC2=S)c1	.	.	37	.	.	.	.
O=C(Nc1nnc(SCc2ccc(F)cc2)s1)C1CC(=O)N(c2ccc3c(c2)OCCO3)C1 (stereo not drawn)	.	.	42.6	.	.	.	.
O=c1[nH]c(CN2CCN(c3ccccc3)CC2)nc2scc(-c3ccccc3)c12	32	.	.	.	.	?	.
COc1ccc(N2CCN(C(=O)CCC(=O)N3CC(C)Oc4ccc(C)cc43)CC2)cc1 (stereo not drawn)	.	.	.	.	.	/	/
CCc1noc(C)c1C(=O)NCCN1C(=O)S/C(=C\c2ccc(OC)cc2)C1=O	.	.	.	.	.	/	/
CN(CC/C=C1/c2ccccc2CSc2ccccc21)CCCO	.	.	.	.	.	/	/
CC[n+]1c(-c2ccccc2)csc1Nc1c(C)n(C)n(-c2ccccc2)c1=O	.	.	50	.	.	.	.
CC(CCN1CCN(c2ccccn2)CC1)c1ccccc1 (stereo not drawn)	62.7	.	73.7	.	?	?	?
CC1(C)C(C=C(Cl)Cl)C1C(=O)N1CCN(Cc2ccccc2)CC1 (stereo not drawn)	78	?	70	.	?	?	18µM
COc1cccc(-c2csc(N3CCN(C(=S)Nc4ccccc4)CC3)n2)c1	.	.	.	.	.	/	/
COc1ccc(N2Cc3cccc(C(=O)Nc4ccc(C(C)C)cc4)c3C2=O)cc1	/	/	.	.	/	/	/
O=c1cc(CSc2nnc(COc3ccccc3)n2-c2ccccc2)c2ccccc2[nH]1	.	.	.	.	.	/	/
Cn1ccc2ccc(C3=CC(=O)C[C@H](c4ccc(F)cc4)C3)cc21	.	.	.	.	.	.	.
O=C(O)/C=C/C(=O)NCCCc1ccccc1	.	.	.	.	.	.	.
O=C(OCCN1C(=O)c2cccc3c(N4CCOCC4)ccc(c23)C1=O)c1ccccc1Cl	/	.	/	.	.	?	?
SMILES	D2 antag	D2 PAM-1	D2 ag-1	D2 PAM-2	D2 ag-2	D3 arrestin ag	D2 ag-3
CCN(CC)S(=O)(=O)c1cc(NC(=O)c2ccc(-n3cncn3)c([N+](=O)[O-])c2)ccc1C	.	.	56.9	.	.	.	.
COc1ccccc1N1CCN(C(=O)CSc2nc3ccccc3nc2N2CCC(C)CC2)CC1	.	.	.	.	.	/	/
Nc1nc(C(=O)N2CCOCC2)nn1C(=O)c1ccc(Cl)cc1	.	.	.	.	.	.	.
CC1(NC(=S)Nc2ccc3ccccc3c2)CCS(=O)(=O)C1 (stereo not drawn)	36.6	.	.	.	.	.	.
CC1(C)CC(Cc2cccc(C(F)(F)F)c2)N(C(=O)OC(C)(C)C)C1 (stereo not drawn)	/	.	/	/	.	/	/
O=C(Nc1cn(-c2ccccc2)nc1-c1ccc(Cl)cc1)c1ccccc1	.	.	.	.	.	/	/
O=C(NCCN1CCN(c2ccccc2)CC1)c1ccccc1F	72.2	.	79.3	.	?	?	.

Screening data as filed in PubChem.
